These results are taken from the supplement of paper PMC7411054.

Holding throughout (conditions): treatment time: 24 h
Assay [1] deals with A549-ACTB-RAB5A. Kind of assay: lowest phenotypically active concentration; higher = less potent. The gist of the method: (§1)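 Phenotypic activity depended on meeting both a deviation and a reproducibility criterion. The fifteen gene-edited A549, HepG2 and WPMY1 reporter lines were treated at 0.3, 1, 3 or 9 µM for 24 h, four wells each, then imaged live with features normalised to solvent control wells. Deviation required ≥3 of 4 wells past the 95th percentile of control Euclidean distances, and reproducibility a median replicate Pearson correlation above the 95th percentile of non-replicates.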

The test system of assay [2] is A549-GM130-SQSTM1. The assay is described as above. The gist of the method: as §1
Assay [3] relates to HepG2-ACTB-RAB5A. Described as above. The gist of the method:
as §1

Assay [4] has as its system WPMY1-CANX-COX4. The description is as above. The gist of the method:
as §1

For assay [5], the system named is A549-ACTB-RAB5A. Kind of assay: phenotypically active (imaging signature differs from DMSO and reproducible) at any of 0.3-9 uM (binary (1 = active, 0 = inactive)); higher = active. The gist of the method: as §1
The subject of assay [6] is A549-CANX-COX4. The assay is described as above. The gist of the method: as §1
Assay [7] concerns A549-GM130-SQSTM1. The description is as above. The gist of the method:
as §1

The test system of assay [8] is A549-TP53BP1-CLTA. The description is as above. The gist of the method:
as §1

Assay [9] relates to A549-TUBA1B-RELA. The description is as above. The gist of the method:
as §1

Assay [10] deals with HepG2-ACTB-RAB5A. The assay is described as above. The gist of the method: as §1
The subject of assay [11] is HepG2-CANX-COX4. The description is as above. The gist of the method:
as §1

Assay [12] has as its system HepG2-GM130-SQSTM1. The description is as above. The gist of the method: as §1
For assay [13], the system named is HepG2-TP53BP1-CLTA. The description is as above. The gist of the method: as §1
In assay [14] the test system is HepG2-TUBA1B-RELA. The assay is described as above. The gist of the method:
as §1

In assay [15] the test system is WPMY1-ACTB-RAB5A. The description is as above. The gist of the method:
as §1

Assay [16] concerns WPMY1-CANX-COX4. Described as above. The gist of the method: as §1
Assay [17] relates to WPMY1-GM130-SQSTM1. The assay is described as above. The gist of the method:
as §1

Assay [18] relates to WPMY1-TP53BP1-CLTA. Described as above. The gist of the method: as §1
The subject of assay [19] is WPMY1-TUBA1B-RELA. The assay is described as above. The gist of the method:
as §1

Assay [20] concerns A549-TUBA1B-RELA. Kind of assay: lowest phenotypically active concentration; higher = less potent. The gist of the method: as §1

Each structure is given as a SMILES string.

With `O=C(O)C[C@H](O)C[C@H](O)/C=C/c1c(C2CC2)nc2ccccc2c1-c1ccc(F)cc1` [Pitavastatin calcium], the “lowest phenotypically active concentration” value was 1 µM in assay [1], 9 µM in assay [2], 1 µM in [3] and 1 µM in assay [4]. In addition, the phenotypically active was 1 (active) in [5]; 0 (inactive) in assay [6]; 1 (active) in [7]; 1 (active) in [8]; 0 (inactive) in [9]; 1 (active) in assay [10]. For the same molecule, the phenotypically active in assay [11], in assay [12], in assay [13], in assay [14], in [15] and in [16] was 1 (active) throughout. Besides, the phenotypically active in assay [17], in assay [18] and in assay [19] was 1 (active) each time.
For `Cc1noc(C)c1Cn1cc(C#N)c2cc(Oc3ccc(NC(=O)[C@@H]4CCCN4)cc3)ccc21`, the “lowest phenotypically active concentration” value in assay [1], in assay [2], in assay [20] and in [4] was 9 µM each time. Further, the phenotypically active in [5] is 1 (active); in [6], 0 (inactive); in [7], 1 (active); in [8], 1 (active); in [9], 1 (active); in assay [10] it was 0 (inactive). Further, the phenotypically active in assay [11] is 0 (inactive); in assay [12], 1 (active); in assay [13] it was 1 (active); in assay [14], 1 (active); in assay [15], 1 (active); in assay [16], 1 (active). The phenotypically active in assay [17], in assay [18] and in assay [19] was 1 (active) each time.
As to `N#C/C(=C(/N)Sc1ccc(N)cc1)c1ccccc1C(F)(F)F`, the “lowest phenotypically active concentration” value in [1], in assay [2] and in assay [3] was 3 µM throughout. Moreover, the phenotypically active in assay [5] was 1 (active); in assay [6] it was 0 (inactive); in [7], 1 (active); in assay [8] it was 1 (active); in assay [9], 0 (inactive); in assay [10], 1 (active). Also, the phenotypically active in assay [11] was 1 (active); in assay [12], 1 (active); in assay [13], 1 (active); in assay [14] it was 1 (active); in assay [15] it was 0 (inactive); in assay [16], 0 (inactive). In addition, the phenotypically active in [17] is 0 (inactive); in assay [18], 1 (active); in assay [19], 0 (inactive).
With `CCCNCC(O)COc1ccccc1C(=O)CCc1ccccc1` (centres undefined) [propafenone], the “lowest phenotypically active concentration” value in [1], in [2], in assay [20], in assay [3] and in assay [4] was 9 µM throughout. Besides, the phenotypically active in [5] is 1 (active); in assay [6], 0 (inactive); in assay [7], 1 (active); in assay [8] it was 1 (active); in assay [9] it was 1 (active); in assay [10], 1 (active). The phenotypically active in [11] is 0 (inactive); in assay [12] it was 0 (inactive); in assay [13], 0 (inactive); in [14], 1 (active); in [15] it was 1 (active); in [16], 1 (active). The phenotypically active in assay [17] was 1 (active); in [18], 1 (active); in assay [19] it was 0 (inactive).
With `O=S(=O)(c1cccc2cnccc12)N1CCCNCC1` [fasudil], the “lowest phenotypically active concentration” value worked out at 3 µM in [1]; 9 µM in assay [2]; 3 µM in assay [20]; 9 µM in assay [3]; 3 µM in [4]. Moreover, the phenotypically active was 1 (active) in assay [5]; 0 (inactive) in [6]; 1 (active) in [7]; 1 (active) in assay [8]; 1 (active) in assay [9]; 1 (active) in assay [10]. In addition, the phenotypically active in [11], in [12], in assay [13], in assay [14], in [15] and in [16] was 1 (active) throughout. Also, the phenotypically active in [17] is 1 (active); in assay [18] it was 0 (inactive); in [19], 1 (active).
Turning to `NC(=O)c1cccc(-c2cc(Nc3ccc(OC(F)(F)F)cc3)ncn2)c1`, the “lowest phenotypically active concentration” value in assay [1], in assay [2] and in assay [20] was 9 µM each time. Also, the phenotypically active in assay [5] was 1 (active); in assay [6] it was 0 (inactive); in [7], 1 (active); in assay [8], 1 (active); in [9], 1 (active); in assay [10] it was 0 (inactive). Besides, the phenotypically active in assay [11] is 0 (inactive); in assay [12], 1 (active); in [13] it was 0 (inactive); in assay [14], 0 (inactive); in assay [15] it was 1 (active); in assay [16], 0 (inactive). For the same molecule, the phenotypically active in [17] was 1 (active); in assay [18], 1 (active); in assay [19], 0 (inactive).
